PubChem BioAssay AID1508625 (Wald Lab, School of Medicine, Case Western Reserve …, 2021)

Experiment: enhancers of NK cell killing of ovarian tumor cells, primary screen, imaging, OVCAR3, primary NK cells, calcein-AM imaging (AID 1508625);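 also: compound given to NK cells 16 h before adding targets at 1.5 to 1 ratio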
Settings: OVCAR3 lysis by primary NK cells, at 5 µM; z-score: measured here: robust Z-score, single-point normalisation

**Q.** What does the source list for `COC(=O)c1cc(C=O)c(O)c(C=O)c1`?
**A.** corrected activity, negative = more killing: -2.3%; z-score: -1.01

**Q.** Which results are given for `O=C1C(=Cc2cccc([N+](=O)[O-])c2)Sc2ccccc21`?
**A.** corrected activity, negative = more killing: -3.79%; z-score: -1.61

**Q.** With `S=C1CSc2ccccc2N1` as the compound, how does the corrected activity, negative = more killing read?
**A.** The corrected activity, negative = more killing was -1.4%.

**Q.** What about the z-score of the same compound?
**A.** Its z-score is -0.377.

**Q.** Which corrected activity, negative = more killing does the source give for `Cc1cc(C)cc(-n2cnc3cc(C(=O)NC4CCCCCC4)ccc32)c1` here?
**A.** The corrected activity, negative = more killing was -4.5%.

**Q.** And the z-score?
**A.** The z-score was -1.21.

**Q.** For `Cc1ccccc1CSC1=NCCN1C(=O)c1ccc(OC(C)C)cc1`, which corrected activity, negative = more killing is on record?
**A.** The corrected activity, negative = more killing was -4.64%.

**Q.** And the z-score?
**A.** The z-score was -1.14.

**Q.** Which results are given for `Cc1ccc(NC(=O)CSc2nc3c([nH]c4ccccc43)c(=O)n2-c2ccc(F)cc2)cc1`?
**A.** corrected activity, negative = more killing: -5.11%; z-score: -1.27

**Q.** Which corrected activity, negative = more killing does the source give for `CCOC(=O)c1c(-c2ccccc2)csc1NC(=O)CSc1nc2ccccc2o1` here?
**A.** The corrected activity, negative = more killing was 25.2%.

**Q.** What about the z-score of the same compound?
**A.** Its z-score is 7.82.

**Q.** Which results are given for `COc1ccc(OC)c(C2Nc3ccccc3NC3=C2C(=O)CC(C)(C)C3)c1` (configuration not stated)?
**A.** corrected activity, negative = more killing: -5.96%; z-score: -1.85

**Q.** Which results are given for `COc1ccc(CN2c3cccc[n+]3CC2(O)c2ccc(Cl)cc2)cc1` (configuration not stated)?
**A.** corrected activity, negative = more killing: 0.199%; z-score: 0.0419

**Q.** Which corrected activity, negative = more killing does the source give for `Cc1ccc(-n2c(O)c(C=C3C=Nc4ccccc43)sc2=O)cc1` here?
**A.** Its corrected activity, negative = more killing is -3.36%.

**Q.** And the z-score?
**A.** The z-score was -1.74.

**Q.** What does the source list for `O=c1c2c(nc3c(-c4ccc(Cl)cc4)c(Cc4ccccc4)[nH]n13)CCC2`?
**A.** corrected activity, negative = more killing: -3.87%; z-score: -2

**Q.** For `c1cc2c(cc1Nc1nc(-c3ccc(C4CCCCC4)cc3)cs1)OCO2`, which corrected activity, negative = more killing is on record?
**A.** Its corrected activity, negative = more killing is 0.134%.

**Q.** And the z-score?
**A.** Its z-score is 0.0696.

**Q.** Which results are given for `CCCCCCCNC(=O)c1ccc2c(c1)ncn2-c1cccc(F)c1`?
**A.** corrected activity, negative = more killing: -3.62%; z-score: -0.976

**Q.** What does the source list for `CCN(CC)S(=O)(=O)c1ccc(C(=O)Nc2nc(-c3ccccc3)c(C(C)=O)s2)cc1`?
**A.** corrected activity, negative = more killing: -2.77%; z-score: -0.984

**Q.** Which results are given for `O=C(Cn1cnc2ccccc2c1=O)NCCC(=O)N1CCOCC1`?
**A.** corrected activity, negative = more killing: -5.47%; z-score: -1.74

**Q.** With `COc1ccc(C2=NN(C(=O)c3ccc(Br)o3)C(c3ccc(N(C)C)cc3)C2)cc1OC` (configuration not stated) as the compound, how does the corrected activity, negative = more killing read?
**A.** The corrected activity, negative = more killing was -3.55%.

**Q.** What about the z-score of the same compound?
**A.** The z-score was -1.9.
